Screens as filed in PubChem.
RORgamma inh – qHTS for inhibitors of ROR gamma transcriptional activity | actives 5.4% (n = 310,000) | Potency, µM (titrated, usually from 53.6 µM), without a hit: at the highest dose activity change, negative = inhibition, actives largely listed as inhibitors | Nuclear receptor ROR-gamma (Mus musculus), P51450 | Drosophila S2 Gal4-RORgamma UAS-luciferase reporter, 20 h; further: potency means the concentration at half of the fitted maximal effect; nearly all actives have a fitted effect of over 60% in size
Target sequence (P51450 whole entry, looked up, the tested form may be a part): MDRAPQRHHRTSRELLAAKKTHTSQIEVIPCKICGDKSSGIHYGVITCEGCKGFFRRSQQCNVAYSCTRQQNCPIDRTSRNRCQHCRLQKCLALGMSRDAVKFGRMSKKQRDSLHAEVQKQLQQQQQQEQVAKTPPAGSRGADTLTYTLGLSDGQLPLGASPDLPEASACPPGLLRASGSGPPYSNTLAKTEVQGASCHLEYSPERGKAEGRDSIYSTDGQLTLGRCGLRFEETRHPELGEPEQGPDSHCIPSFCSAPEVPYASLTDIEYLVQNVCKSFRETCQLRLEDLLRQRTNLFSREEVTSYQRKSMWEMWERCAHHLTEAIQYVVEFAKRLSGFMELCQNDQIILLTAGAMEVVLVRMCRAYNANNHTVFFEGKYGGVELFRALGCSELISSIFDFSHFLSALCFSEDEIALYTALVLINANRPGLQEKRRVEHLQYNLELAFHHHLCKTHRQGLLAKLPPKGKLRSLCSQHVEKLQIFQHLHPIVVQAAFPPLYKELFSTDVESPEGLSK
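A Gal4/UAS one-hybrid system in insect cells: metallothionein-promoter Gal4–ROR gamma fusion plus Photinus luciferase reporter. Copper sulfate 700 uM final, 20 hr ambient incubation, luminescent detection after 10 min with reagent.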
VP16 counter – VP16 counterscreen qHTS for inhibitors of ROR gamma transcriptional activity | Drosophila S2 Gal4-VP16 UAS-luciferase, luminescence, 20 h | Potency, µM (series often up to 53.6 µM), without a hit: top-dose activity, negative = inhibition, hits mostly inhibitors | actives 3.5% (n = 310,000) | AID 2546, 2010;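 further: Gal4-VP16 expression switched on by copper sulfate through the metallothionein promoter; potency means the concentration at half of the fitted maximal effect; nearly all actives have a fitted effect of over 50% in size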
DT40 TDP1 no CPT – qHTS for Inhibitors of human tyrosyl-DNA phosphodiesterase 1 (TDP1): qHTS in cells in absence of CPT | DT40 Tdp1-/- hTDP1 cells, no CPT, ATP luminescence, 48 h | Potency, µM (top dose mostly 46.2 µM), for the others: top-dose activity change, negative = growth inhibition, most hits filed as inhibitors | actives 15% (n = 420,000) | AID 686978, 2013; further: potency means the concentration at half of the fitted maximal effect; nearly all actives have a fitted effect of over 55% in size
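Stably hTDP1-transfected Tdp1-null chicken DT40 cells were treated with library compounds minus camptothecin and grown for at least 48 hr at 37 °C, after which cellular ATP was quantified by luminescence.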
IL-1B inflam inh – qHTS for Inhibitors of Inflammasome Signaling: IL-1-beta AlphaLISA Primary Screen. THP-1 LPS/ATP IL-1B secretion, AlphaLISA, 16 h; active compounds read low. activity change, % at 57.5 µM. actives 4.7% (n = 360,000); in the data active means activity change below about -50%; inconclusive means mostly about -30% to -49%
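THP-1 cells pretreated 1 hr with compounds (up to 57.5 uM final), then stimulated with LPS (250 ng/mL final) plus ATP (1.25 mM final); secreted IL-1B measured by AlphaLISA after 16 hr, decreased signal indicating inhibition.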
LDHA block – qHTS assay for inhibitors of human lactate dehydrogenase; purified LDHA, NADH/diaphorase-resazurin fluorescence; active compounds read low; activity change, % (values are at about 110 or 230 µM); actives 0.15% (n = 480,000); AID 1347041, 2019; in the data active means activity change below about -30%; inconclusive means mostly about -25% to -30%;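 further: plate controls were DMSO wells for no effect and wells without enzyme for full effect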
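Resorufin fluorescence (ex540/em590), read at 0 and 20 min after diaphorase/resazurin addition, reports the NADH left after a 5 min room-temperature reaction of 2 nM human LDH5 with 0.06 mM NADH and 0.2 mM pyruvate.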
DT40 TDP1 CPT – qHTS for Inhibitors of human tyrosyl-DNA phosphodiesterase 1 (TDP1): qHTS in cells in presence of CPT; chicken DT40 Tdp1-/-;hTDP1 cells + 20 nM CPT, ATP luminescence, 48 h; Potency, µM (titrated, usually from 46.2 µM), without a hit: at the top dose activity change, negative = growth inhibition, actives largely listed as inhibitors; actives 12% (n = 420,000); AID 686979, 2013; further: potency means the concentration at half of the fitted maximal effect; nearly all actives have a fitted effect of over 55% in size
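Chicken DT40 Tdp1-/- cells stably complemented with human TDP1 were seeded at 400 cells/well in medium containing 20 nM camptothecin, exposed to pin-transferred compounds, and grown at 37 °C for at least 48 hr. Viability was read as ATP luminescence.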
Numbers without * were called inactive; ? = inconclusive; . = not tested or not shown; [ ] = dose if it differs, or a comment. The list is not random: actives were taken first. Their share in the collection is about 18%. Unless noted, the call rests on the fitted dose curve; in most records, active means well fitted curve in the direction sought with a large enough effect; inconclusive means small, poorly fitted or top-dose-only effect, or another doubt; inactive means no such curve, though single readings can be large; an effect the other way counts as inactive or inconclusive. Unless noted, on the % scale 0 is the no-effect control and ±100 the full control effect.

SMILES	RORgamma inh	VP16 counter	DT40 TDP1 no CPT	IL-1B inflam inh	LDHA block	DT40 TDP1 CPT
CCCCCC(O)CCc1n[nH]c(=S)n1-c1ccccc1 (stereo unspecified)	6.3µM*	2%	-5%	4	-4	11%
CC(Oc1ccc(Cl)cc1)C(=O)Nc1nccs1 (stereo unspecified)	14µM*	-15%	?	-12	8	4%
COC(=O)C1=C(C)N(C(C)C)C(=O)C1(NC(=O)C1CC1)C(F)(F)F (stereo unspecified)	.	.	.	.	2	.
CCCCn1c2nc3ccccc3nc2c2c(=O)n(CC(C)C)cnc21	.	.	21%	-9	-5	1%
Cn1c(=O)n(Cc2ccc(F)cc2)c(=O)c2c1nc1n2CCCN1C1CCCCC1	36%	-10%	21µM*	-18	-5	23µM*
Cc1cc(F)ccc1NC(=O)Cn1cnc2c1c(=O)n(C)c(=O)n2C	.	.	.	.	3	.
COc1ccc(CNC(=O)c2nn(-c3ccccc3C)c(=O)cc2OC)cc1	.	.	.	.	2	.
COC(=O)COc1ccc2c(C)c(-c3ccccc3)c(=O)oc2c1	.	.	.	.	-6	.
Cc1cc(/C=C/c2ccccc2)nc2ccccc12	.	.	10µM*	.	.	?
Cc1ccc(C)n1-c1ccc(C(=O)Nc2ccccc2)cc1	36%	27%	26µM*	-65*	-6	?
CCCCNC(=O)C[C@@H]1C[C@@]2(C(=O)OC)CCCCC=C2N(Cc2ccc3c(c2)OCO3)C1=O	.	.	?	-61*	1	?
Cc1ccccc1N=Nc1c(C)[nH]n(-c2ccccc2)c1=O	-14%	-9%	-22%	19	-1	9%
COc1ccc(CCNC(=O)c2ccc(Cl)cc2)cc1OC	-27%	-1%	?	-19	0	-8%
Cc1cc(I)ccc1Nc1nc(NCCN2CCOCC2)nc(N2CCOCC2)n1	.	.	5.6µM*	.	-2	3.2µM*
Cn1c(=O)c2c(nc(NCc3ccccc3)n2Cc2ccc(F)cc2)n(C)c1=O	?	14µM*	.	.	.	.
CCOC(=O)c1ccc(NC(=O)CCc2c(C)nc3c(c(C)nn3-c3ccccc3)c2C)cc1	.	.	10µM*	.	-8	16µM*
O=C(NC(c1ccc(F)cc1)c1cnccn1)C1CCN(CCOc2ccc(Cl)cc2Cl)CC1 (stereo unspecified)	.	.	16µM*	.	-4	?
Nc1nonc1N/N=C/c1c(O)ccc2ccccc12	11µM*	-3%	-54%	-59*	6	32%
O=C(COc1ccc2cc(Br)ccc2c1Br)N1CCOCC1	33%	11%	?	-77*	1	-53%
COc1ccc(S(=O)(=O)N(CC(=O)NCc2ccccn2)c2ccc(Cl)cc2)cc1	?	-13%	?	-54*	2	?
COc1ccc(CNC(=O)c2[nH]c(C(F)(F)F)nc2-c2ccccc2)cc1OC	.	.	-17%	6	-7	-29%
COc1ccc(Nc2nc3cc(-c4sccc4C)sc3c(=O)n2C)cc1OC	.	.	1µM*	-2	-4	1.3µM*
COCCn1c(=S)[nH]c2ncccc2c1=O	-22%	-20%	-17%	-2	7	-2%
CCn1cc(S(=O)(=O)N2CCN(c3cccc(OC)c3)CC2)cn1	.	.	.	.	-2	.
CCCSc1nc2c(c(=O)[nH]1)C(C(=O)Nc1ccccc1F)CC(=O)N2 (stereo unspecified)	.	.	.	.	-1	.
SMILES	RORgamma inh	VP16 counter	DT40 TDP1 no CPT	IL-1B inflam inh	LDHA block	DT40 TDP1 CPT
CCC1=NN(C(=O)C(=O)Nc2ccc(OC)cc2)C(O)(C(F)(F)F)C1 (stereo unspecified)	?	-22%	-2%	0	1	-14%
CCCCCCCCCc1conc1C(=O)/C=C/c1oc2c(c1C)CCC(C)C2 (stereo unspecified)	.	.	15µM*	-13	4	21µM*
Cc1ccc(/C=N/n2c(-c3ccncc3)n[nH]c2=S)cc1	8.9µM*	13µM*	-24%	11	-8	-19%
CCOc1cc(N2CCOCC2)c(OCC)cc1NC(=O)CSc1ccccc1C(=O)O	.	.	-19%	11	8	?
O=C(NCc1ccccc1)N1CCc2sccc2C1	.	.	.	.	11	.
COc1ccc(NC(=O)c2c(NCc3ccc(C)o3)sc3c2CCCCC3)c(OC)c1	.	.	18µM*	.	1	9.2µM*
O=C(NCCCN1CCOCC1)c1ccc(/C=C2\Oc3ccccc3N(Cc3ccccc3F)C2=O)cc1	?	?	31%	3	-4	2%
CC(C)(C(=O)NCCc1c[nH]c2ccccc12)c1ccccc1	.	.	.	.	-6	.
N#Cc1c(N)sc(=S)c2c1CCCC2	-13%	9%	?	3	0	?
CC(C)(C)OC(=O)N1CCC(c2c(C(=O)Nc3ccc4c(c3)OCCO4)cnn2-c2ccccc2)CC1	.	.	18µM*	.	4	23µM*
COc1ccc(CCNc2ccncn2)cc1	?	?	15µM*	-5	3	9.2µM*
CCCN1CCC(NC(=O)CC23CC4CC(CC(C4)C2)C3)CC1	.	.	.	.	1	.
Cc1cc(C)cc(NC(=O)CN2C(=O)COc3ccc(S(=O)(=O)Nc4ccccc4)cc32)c1	.	.	-19%	.	6	-24%
CC1=C(C(=O)N2CCCCC2)C(c2ccc(Cl)cc2)n2c(nc3ccccc32)N1 (stereo unspecified)	.	.	?	.	-2	?
C#Cc1ccc(CN2CCC(C(=O)Nc3ccc(Oc4ccccc4)nc3)CC2)cc1	-22%	?	?	?	0	15µM*
COc1ccc(/C=N/NC(=O)c2ccc(Cl)cc2Cl)cc1COC(C)=O	21%	-8%	?	2	-12	?
CC1CCC(NC(=O)/C=C/c2cccc(C#N)c2)CC1 (stereo unspecified)	.	.	.	.	6	.
CC1CCc2nc(NC(=O)CCSc3ccccc3)sc2C1 (stereo unspecified)	1%	-1%	-10%	-12	-17	-7%
